# Assay results reported in PubChem BioAssay AID1159580 (chemical genetic matrix, 2015).
# “And” between values parts separate entries of the source, which are not always exact repeats. Equal entries are not always repeated. The whole screen tested about 5,500 compounds, of which about 2,000 (36%) were called active. Inconclusive results (about 18%) are left out. The list shows a part of the results. Values without a mark were called inactive. Cut-off read from the data, not from the text of the source: active = normalized growth mostly below about 0.91 (no sharp cut-off); inconclusive = no clear call, values can overlap the other calls; inactive = mostly above about 0.92.
# Assay: chemical genetic growth profiling, strain panel (AID 1159580);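 note: tested at 20 µM; growth read once vehicle control cultures reached saturation at 30 °C; 1 = growth at the plate median or of vehicle wells; lower values mean less growth of the strain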
# Conditions: S. cerevisiae deletion strains, growth OD
compound,measurement,setting,value
COc1cc(C)c(C(=O)Oc2cc(C)c(C(=O)O)c(O)c2C)c(OC)c1C,normalized growth,"locus YAL021C, strain ccr4, active compounds read low",1.01
same,normalized growth,"locus YAL026C, strain drs2, active compounds read low",0.965
same,normalized growth,"locus YAL030W, strain snc1, active compounds read low",0.994
same,normalized growth,"locus YBL061C, strain skt5, active compounds read low",0.987
same,normalized growth,"locus YBR009C, strain hhf1, active compounds read low",0.91
same,normalized growth,"locus YBR021W, strain FUR4, active compounds read low",0.995
same,normalized growth,"locus YBR023C, strain chs3, active compounds read low",0.983
same,normalized growth,"locus YBR171W, strain sec66, active compounds read low",0.969
same,normalized growth,"locus YBR229C, strain ROT2, active compounds read low",0.993
same,normalized growth,"locus YBR231C, strain swc5, active compounds read low",0.98
same,normalized growth,"locus YBR279W, strain paf1, active compounds read low",0.995
same,normalized growth,"locus YCL011C, strain gbp2, active compounds read low",0.968
same,normalized growth,"locus YCL016C, strain dcc1, active compounds read low",0.986
same,normalized growth,"locus YCL029C, strain bik1, active compounds read low",1.02
same,normalized growth,"locus YCL061C, strain MRC1, active compounds read low",0.974
same,normalized growth,"locus YCL069W, strain vba3, active compounds read low",0.976
same,normalized growth,"locus YCR088W, strain abp1, active compounds read low",0.994
same,normalized growth,"locus YDL005C, strain med2, active compounds read low",0.992
same,normalized growth,"locus YDL035C, strain GPR1, active compounds read low",0.991
same,normalized growth,"locus YDL040C, strain nat1, active compounds read low",0.974
same,normalized growth,"locus YDL074C, strain BRE1, active compounds read low",0.982
same,normalized growth,"locus YDL101C, strain DUN1, active compounds read low",1.02
same,normalized growth,"locus YDL134C, strain PPH21, active compounds read low",1.02
same,normalized growth,"locus YDL185W, strain tfp1, active compounds read low",1.02
same,normalized growth,"locus YDL192W, strain arf1, active compounds read low",1
same,normalized growth,"locus YDR001C, strain nth1, active compounds read low",0.972
same,normalized growth,"locus YDR069C, strain doa4, active compounds read low",0.993
same,normalized growth,"locus YDR101C, strain arx1, active compounds read low",1.01
same,normalized growth,"locus YDR137W, strain rgp1, active compounds read low",0.906
same,normalized growth,"locus YDR159W, strain sac3, active compounds read low",0.89
same,normalized growth,"locus YDR162C, strain NBP2, active compounds read low",0.98
same,normalized growth,"locus YDR195W, strain ref2",0.966
same,normalized growth,"locus YDR297W, strain sur2, active compounds read low",0.988
same,normalized growth,"locus YDR318W, strain mcm21, active compounds read low",1
same,normalized growth,"locus YDR334W, strain swr1, active compounds read low",1
same,normalized growth,"locus YDR335W, strain msn5, active compounds read low",0.993
same,normalized growth,"locus YDR388W, active compounds read low",1.01
same,normalized growth,"locus YDR392W, strain spt3, active compounds read low",0.479 (active)
same,normalized growth,"locus YDR502C, strain sam2, active compounds read low",1
same,normalized growth,"locus YEL003W, strain gim4, active compounds read low",0.968
same,normalized growth,"locus YEL037C, strain rad23, active compounds read low",0.982
same,normalized growth,"locus YEL061C, strain CIN8 (second series), active compounds read low",0.982
same,normalized growth,"locus YEL061C, strain CIN8, active compounds read low",1
same,normalized growth,"locus YER015W, strain faa2, active compounds read low",0.99
same,normalized growth,"locus YER016W, strain bim1, active compounds read low",0.984
same,normalized growth,"locus YER110C, active compounds read low",1.02
same,normalized growth,"locus YER111C, strain swi4, active compounds read low",0.97
same,normalized growth,"locus YER155C, strain BEM2 (second series), active compounds read low",0.708 (active)
same,normalized growth,"locus YER155C, strain BEM2, active compounds read low",1
same,normalized growth,"locus YER167W, strain BCK2, active compounds read low",0.999
same,normalized growth,"locus YFR010W, strain ubp6, active compounds read low",0.991
same,normalized growth,"locus YGL078C, strain dbp3, active compounds read low",0.986
same,normalized growth,"locus YGL086W, strain mad1, active compounds read low",1.02
same,normalized growth,"locus YGL167C, strain pmr1, active compounds read low",0.964
same,normalized growth,"locus YGL173C, strain kem1, active compounds read low",0.975
same,normalized growth,"locus YGL227W, strain vid30, active compounds read low",0.969
same,normalized growth,"locus YGL240W, strain doc1, active compounds read low",0.941
same,normalized growth,"locus YGL248W, strain PDE1, active compounds read low",1.01
same,normalized growth,"locus YGL253W, strain hxk2, active compounds read low",0.949
same,normalized growth,"locus YGR078C, strain PAC10, active compounds read low",0.992
same,normalized growth,"locus YGR135W, strain pre9, active compounds read low",1
same,normalized growth,"locus YGR252W, strain gcn5, active compounds read low",0.905
same,normalized growth,"locus YHR013C, strain ard1, active compounds read low",0.887
same,normalized growth,"locus YHR027C, strain rpn1, active compounds read low",1
same,normalized growth,"locus YHR030C, strain SLT2, active compounds read low",1.02 and 0.932
same,normalized growth,"locus YHR079C, strain IRE1 (second series), active compounds read low",1.02
same,normalized growth,"locus YHR079C, strain IRE1, active compounds read low",0.845 (active)
same,normalized growth,"locus YHR094C, strain hxt1, active compounds read low",1.01
same,normalized growth,"locus YHR129C, strain ARP1, active compounds read low",1.01
same,normalized growth,"locus YHR142W, strain chs7, active compounds read low",0.994
same,normalized growth,"locus YHR200W, strain rpn10, active compounds read low",1
same,normalized growth,"locus YIL066C, strain RNR3, active compounds read low",1
same,normalized growth,"locus YIL073C, strain SPO22, active compounds read low",1.06
same,normalized growth,"locus YIL125W, strain kgd1, active compounds read low",0.996
same,normalized growth,"locus YIR030C, strain dcg1, active compounds read low",1.01
same,normalized growth,"locus YJL092W, strain hpr5, active compounds read low",0.983
same,normalized growth,"locus YJL095W, strain BCK1 (second series), active compounds read low",0.988
same,normalized growth,"locus YJL095W, strain BCK1, active compounds read low",0.998 and 0.884
same,normalized growth,"locus YJL115W, strain asf1, active compounds read low",0.991
same,normalized growth,"locus YJL129C, strain trk1, active compounds read low",0.867 (active)
same,normalized growth,"locus YJL134W, strain LCB3, active compounds read low",1.01
same,normalized growth,"locus YJL154C, strain vps35, active compounds read low",0.979
same,normalized growth,"locus YJL164C, strain tpk1, active compounds read low",0.993
same,normalized growth,"locus YJL166W, strain qcr8, active compounds read low",0.953
same,normalized growth,"locus YJL168C, strain set2, active compounds read low",1
same,normalized growth,"locus YJL187C, strain SWE1 (second series), active compounds read low",1.03
same,normalized growth,"locus YJL187C, strain SWE1, active compounds read low",0.993
same,normalized growth,"locus YJR043C, strain POL32, active compounds read low",0.998
same,normalized growth,"locus YJR066W, strain TOR1, active compounds read low",0.975
same,normalized growth,"locus YJR075W, strain HOC1, active compounds read low",1.01
same,normalized growth,"locus YKL009W, strain mrt4, active compounds read low",0.992
same,normalized growth,"locus YKL068W, active compounds read low",1
same,normalized growth,"locus YKL085W, strain MDH1 (second series), active compounds read low",0.995
same,normalized growth,"locus YKL085W, strain MDH1, active compounds read low",0.995
same,normalized growth,"locus YKL160W, strain elf1, active compounds read low",0.991
same,normalized growth,"locus YKL190W, strain CNB1, active compounds read low",1.01
same,normalized growth,"locus YKR001C, strain vps1, active compounds read low",0.956
same,normalized growth,"locus YKR026C, strain gcn3, active compounds read low",0.979
same,normalized growth,"locus YKR091W, strain srl3, active compounds read low",0.981
same,normalized growth,"locus YLL001W, strain dnm1, active compounds read low",1
same,normalized growth,"locus YLL026W, active compounds read low",0.968
same,normalized growth,"locus YLL041C, strain sdh2, active compounds read low",0.982
same,normalized growth,"locus YLR027C, strain aat2, active compounds read low",0.991
same,normalized growth,"locus YLR039C, strain RIC1, active compounds read low",1.03
same,normalized growth,"locus YLR058C, strain SHM2, active compounds read low",1.01
same,normalized growth,"locus YLR102C, strain apc9, active compounds read low",1.02
same,normalized growth,"locus YLR113W, strain HOG1, active compounds read low",0.557 (active)
same,normalized growth,"locus YLR221C, strain rsa3, active compounds read low",1.01
same,normalized growth,"locus YLR258W, strain gsy2, active compounds read low",0.947
same,normalized growth,"locus YLR262C, strain YPT6 (second series), active compounds read low",0.943
same,normalized growth,"locus YLR262C, strain YPT6, active compounds read low",1.03
same,normalized growth,"locus YLR268W, strain sec22, active compounds read low",1.03
same,normalized growth,"locus YLR320W, strain mms22, active compounds read low",0.859 (active)
same,normalized growth,"locus YLR330W, strain CHS5, active compounds read low",1.01
same,normalized growth,"locus YLR342W, strain FKS1 (second series), active compounds read low",0.985
same,normalized growth,"locus YLR342W, strain FKS1, active compounds read low",0.978
same,normalized growth,"locus YLR357W, strain rsc2, active compounds read low",0.94
same,normalized growth,"locus YLR370C, strain arc18, active compounds read low",0.999
same,normalized growth,"locus YLR371W, strain rom2, active compounds read low",1.02
same,normalized growth,"locus YLR384C, strain iki3, active compounds read low",0.992
same,normalized growth,"locus YLR418C, strain cdc73, active compounds read low",0.859
same,normalized growth,"locus YML016C, strain PPZ1, active compounds read low",1.01
same,normalized growth,"locus YML032C, strain rad52, active compounds read low",0.985
same,normalized growth,"locus YML120C, strain ndi1, active compounds read low",0.971
same,normalized growth,"locus YML124C, strain tub3, active compounds read low",1.01
same,normalized growth,"locus YMR058W, strain fet3, active compounds read low",0.984
same,normalized growth,"locus YMR078C, strain ctf18, active compounds read low",1
same,normalized growth,"locus YMR125W, strain sto1, active compounds read low",0.912
same,normalized growth,"locus YMR129W, active compounds read low",0.97
same,normalized growth,"locus YMR205C, strain PFK2, active compounds read low",0.852 (active)
same,normalized growth,"locus YMR223W, strain ubp8, active compounds read low",0.994
same,normalized growth,"locus YMR231W, strain pep5, active compounds read low",0.988
same,normalized growth,"locus YMR307W, strain GAS1, active compounds read low",0.978
same,normalized growth,"locus YNL067W, strain RPL9B, active compounds read low",1.04
same,normalized growth,"locus YNL071W, strain lat1, active compounds read low",0.869 (active)
same,normalized growth,"locus YNL128W, strain TEP1, active compounds read low",1.03
same,normalized growth,"locus YNL153C, strain GIM3, active compounds read low",1.01
same,normalized growth,"locus YNL183C, strain NPR1, active compounds read low",0.955
same,normalized growth,"locus YNL209W, strain ssb2, active compounds read low",1
same,normalized growth,"locus YNL233W, strain BNI4, active compounds read low",1
same,normalized growth,"locus YNL248C, strain rpa49, active compounds read low",1.01
same,normalized growth,"locus YNL250W, strain rad50, active compounds read low",1.03
same,normalized growth,"locus YNL271C, strain bni1, active compounds read low",1.01
same,normalized growth,"locus YNL298W, strain CLA4, active compounds read low",0.934
same,normalized growth,"locus YNL307C, strain MCK1, active compounds read low",1
same,normalized growth,"locus YNL322C, strain KRE1 (second series), active compounds read low",0.996
same,normalized growth,"locus YNL322C, strain KRE1, active compounds read low",1
same,normalized growth,"locus YNR049C, strain mso1, active compounds read low",0.978
same,normalized growth,"locus YNR052C, strain pop2, active compounds read low",1
same,normalized growth,"locus YOL012C, strain htz1",1.06
same,normalized growth,"locus YOL147C, strain pex11, active compounds read low",1.01
same,normalized growth,"locus YOR001W, strain rrp6, active compounds read low",0.989
same,normalized growth,"locus YOR061W, strain CKA2, active compounds read low",1.01
same,normalized growth,"locus YOR069W, strain VPS5, active compounds read low",1.02
same,normalized growth,"locus YOR070C, strain gyp1, active compounds read low",0.983
same,normalized growth,"locus YOR080W, strain dia2, active compounds read low",0.997
same,normalized growth,"locus YOR083W, strain WHI5, active compounds read low",1.03
same,normalized growth,"locus YOR106W, strain vam3, active compounds read low",1
same,normalized growth,"locus YOR136W, strain idh2, active compounds read low",1.02
same,normalized growth,"locus YOR144C, strain elg1, active compounds read low",1.01
same,normalized growth,"locus YOR184W, strain ser1, active compounds read low",0.986
same,normalized growth,"locus YOR231W, strain MKK1, active compounds read low",0.777 (active)
same,normalized growth,"locus YOR265W, strain rbl2, active compounds read low",0.992
same,normalized growth,"locus YOR270C, strain vph1, active compounds read low",0.928
same,normalized growth,"locus YOR290C, strain snf2, active compounds read low",0.931
same,normalized growth,"locus YOR316C, strain cot1, active compounds read low",1.01
same,normalized growth,"locus YPL051W, strain arl3, active compounds read low",1
same,normalized growth,"locus YPL055C, strain LGE1, active compounds read low",1.01
same,normalized growth,"locus YPL078C, strain atp4, active compounds read low",0.986
same,normalized growth,"locus YPL106C, strain sse1, active compounds read low",0.974
same,normalized growth,"locus YPL240C, strain hsp82, active compounds read low",0.979
same,normalized growth,"locus YPL241C, strain CIN2, active compounds read low",0.995
same,normalized growth,"locus YPL256C, strain CLN2, active compounds read low",0.917
same,normalized growth,"locus YPR119W, strain clb2, active compounds read low",1.01
same,normalized growth,"locus YPR141C, strain kar3, active compounds read low",1.03
same,normalized growth,"locus YPR163C, strain tif3, active compounds read low",1.01
same,normalized growth,"locus YPR167C, strain met16, active compounds read low",1.01
same,normalized growth,"strain wtn01, active compounds read low",1.04
